Bioassay records (PubChem)
tim23-1 inh: growth inhibitors of tim23-1 mutant yeast, primary screen, luminescence, uHTS; S. cerevisiae tim23-1 growth, BacTiter-Glo luminescence, 24 h; inhibition, % at 20 µM; hit rate 1.3% among 330,000; AID 463212, 2010;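 active = growth inhibition of the mutant yeast at or above 50%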;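 also: temperature-sensitive mutant grown at 25 °C; plate controls were DMSO-treated mutant yeast for no effect and medium wells lacking yeast for full effect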
SKKanGAS inh: S. pyogenes SKKanGAS growth inhibitors in kanamycin, primary screen, streptokinase expression inhibitor project, SKKanGAS strain, BacTiter-Glo luminescence; 6 h; inhibition, % at 7.5 µM; hit rate 1.3% among 300,000; AID 1662, 2009;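 active = mean replicate score, as percent of positive control median, at least 50; inconclusive = mean below 50 but one replicate at or above 50; inactive = mean and every replicate below 50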;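 also: strain carries kanamycin resistance gene driven by streptokinase promoter and grows in 40 µg/ml kanamycin; loss of luminescence reflects streptokinase promoter inhibition or plain growth inhibition; 0% = median of DMSO wells and 100% = positive control at its reference dose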
NALP3 yeast inh: NALP3 inflammasome inhibitors in reconstituted yeast, primary screen, luminescence, uHTS; Yeast reconstituted NLRP3/ASC/caspase-1, beta-gal luminescence, 24 h; inhibition, % at 10 µM; hit rate 0.39% among 330,000; AID 2825, 2010;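 active = inhibition of 50% or more; inactive = inhibition below 50%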;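 also: plate controls were induced DMSO wells for no effect and uninduced yeast grown without galactose for full effect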
NALP1 inh: NALP1 inflammasome inhibitors in reconstituted yeast, colorimetric, S. cerevisiae, triplicate retest; S. cerevisiae NALP1/ASC/caspase-1 growth, X-gal OD620, 72 h; inhibition, % at 10 µM; hit rate 0.61% among 280,000; in the data active = inhibition mostly above about 24%, no sharp cut-off; inactive = mostly below about 32%
tim10-1 inh: growth inhibitors of tim10-1 mutant yeast, primary screen, luminescence, uHTS | S. cerevisiae tim10-1 ts strain growth, BacTiter-Glo, 24 h | inhibition, % at 20 µM | hit rate 2.2% among 330,000;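 active = inhibition of at least 40%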;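 also: mutant grown at 25 °C; 0% = DMSO wells with yeast and 100% = wells holding no yeast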
TIM10 inh: growth inhibitors of isogenic TIM10 control yeast, primary screen, counter-screen for tim10-1 yeast inhibitor project, luminescence, uHTS | S. cerevisiae TIM10 strain growth, BacTiter-Glo luminescence, 24 h | inhibition, % at 10 µM | AID 463195, 2010 | hit rate 1.4% among 330,000;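 active = inhibition of 40% or more at the single tested concentration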;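 also: wild-type TIM10 isogenic control strain grown at permissive 25 °C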
* marks the source's active call; other numbers are inactive results. Rows were chosen to be rich in hits. Some 4.9% of all compounds tested hit in one or more screens of this group.

What do the screens show for `CO/N=C(\C(=O)N[C@@H]1C(=O)N2C(C(=O)O)=C(COC(N)=O)CS[C@H]12)c1ccco1`?
tim23-1 inh: 2.1; SKKanGAS inh: 102.5*; NALP3 yeast inh: 13.2; NALP1 inh: 14.3; tim10-1 inh: 8.2; TIM10 inh: -2.3

How did CC(C)C(=O)NC(c1ccc(Cl)cc1Cl)c1ccc2cccnc2c1O (stereo unspecified) do in these assays?
tim23-1 inh: 44.7; SKKanGAS inh: 81.4*; NALP3 yeast inh: 19.8; NALP1 inh: -5.0; tim10-1 inh: -36.1; TIM10 inh: -2.8

What do the screens show for `O=C(Nc1nnc(CCc2ccccc2)s1)c1ccco1`?
tim23-1 inh: 29.4; SKKanGAS inh: -6.0; NALP3 yeast inh: 31.6; NALP1 inh: -10.7; tim10-1 inh: 14.4; TIM10 inh: 4.5

Results for Cc1cc(C(=O)Nc2nc(-c3ccccn3)cs2)ccc1[N+](=O)[O-] ?
tim23-1 inh: -21.7; SKKanGAS inh: 91.4*; NALP3 yeast inh: 13.0; NALP1 inh: -20.6; tim10-1 inh: -1.9; TIM10 inh: 12.3

How did COc1ccccc1OCCCn1c(C)c(C#N)c2ccccc21 do in these assays?
tim23-1 inh: 19.8; SKKanGAS inh: 61.8*; NALP3 yeast inh: 10.5; NALP1 inh: 15.6; tim10-1 inh: 24.8; TIM10 inh: 15.1

What do the screens show for `CNC[C@H](CC1CCCCC1)NC[C@H](Cc1ccccc1)NCCC12CC3CC(CC(C3)C1)C2`?
tim23-1 inh: -96.9; SKKanGAS inh: 98.1*; NALP3 yeast inh: 43.3; NALP1 inh: 17.1; tim10-1 inh: 35.1; TIM10 inh: -75.0

What do the screens show for `CCCCC(=O)NC(c1ccc(Cl)cc1Cl)c1ccc2cccnc2c1O` (stereo unspecified)?
tim23-1 inh: -3.9; SKKanGAS inh: 92.3*; NALP3 yeast inh: 16.0; NALP1 inh: 10.4; tim10-1 inh: 1.7; TIM10 inh: -65.0

Results for C=CC[C@@H](CC(=O)N[C@H](CO)Cc1ccccc1)C(=O)N[C@@H](COC(=O)[C@@H](CC=C)Cc1ccc(F)cc1)Cc1ccccc1 ?
tim23-1 inh: 1.2; NALP3 yeast inh: 5.6; tim10-1 inh: 4.2; TIM10 inh: 4.6

Results for CC(=O)c1ccc(-n2nnnc2SCC(=O)NC2CCCCC2)cc1 ?
tim23-1 inh: 5.3; SKKanGAS inh: 2.5; NALP3 yeast inh: 13.0; NALP1 inh: -0.3; tim10-1 inh: 3.0; TIM10 inh: 2.2

Results for CCOC(=O)C1CCN(CC(O)COc2ccc(S(=O)(=O)N3CCCC3)cc2[N+](=O)[O-])CC1 (stereo unspecified) ?
tim23-1 inh: 4.8; NALP3 yeast inh: 21.6; tim10-1 inh: 5.8; TIM10 inh: 2.2

How did COC(=O)N[C@@H]1C[C@H]2[C@@H]3CC[C@H]4C[C@@H](OC)CC[C@]4(C)[C@H]3CC[C@]12C do in these assays?
tim23-1 inh: 28.1; NALP3 yeast inh: 37.0; tim10-1 inh: 14.0; TIM10 inh: 8.1

Results for CC(C)N(Cc1ccccc1)C(=O)COC(=O)C1CCCCC1 ?
tim23-1 inh: 25.8; NALP3 yeast inh: 22.1; tim10-1 inh: 26.8; TIM10 inh: 6.8

Results for Cc1cc(NC(=O)COC(=O)c2cc([N+](=O)[O-])ccc2N2CCOCC2)ccc1Br ?
tim23-1 inh: 5.8; SKKanGAS inh: -9.3; NALP3 yeast inh: 14.7; tim10-1 inh: 12.0; TIM10 inh: -2.6

What do the screens show for `CC(C)(C)C(=O)NC(NC(=S)Nc1sc2c(c1C#N)CCCC2)C(Cl)(Cl)Cl` (stereo unspecified)?
tim23-1 inh: 5.6; SKKanGAS inh: 49.8*; NALP3 yeast inh: 13.3; NALP1 inh: -6.7; tim10-1 inh: 28.6; TIM10 inh: 12.2

Results for CC(C)(C)Nc1nc(Cl)nc(Nc2ccccc2)n1 ?
tim23-1 inh: 47.9; SKKanGAS inh: 11.8; NALP3 yeast inh: -11.6; NALP1 inh: 0.2; tim10-1 inh: -5.2; TIM10 inh: 0.7

Results for CCN1c2ccccc2S(=O)(=O)c2ccccc21 ?
tim23-1 inh: 5.2; SKKanGAS inh: 2.5; NALP3 yeast inh: 19.5; NALP1 inh: 2.4; tim10-1 inh: 14.4; TIM10 inh: -18.2

Results for CC(C)c1cc(C(=O)N2CCCC(CCC(=O)NCc3ccccc3F)C2)n(C)n1 (stereo unspecified) ?
tim23-1 inh: 15.7; SKKanGAS inh: -8.0; NALP3 yeast inh: 9.4; NALP1 inh: -3.1; tim10-1 inh: -2.1; TIM10 inh: -6.6

Results for O=[N+]([O-])c1ccc(/C=C/c2ccc3cccc(O)c3n2)cc1 ?
tim23-1 inh: 10.2; SKKanGAS inh: -1.3; NALP3 yeast inh: 18.5; NALP1 inh: 6.1; tim10-1 inh: 32.4; TIM10 inh: 3.8

How did Oc1ccc(-c2c(C3=CCCCC3)sc3ccccc23)cc1 do in these assays?
SKKanGAS inh: 56.1*; NALP1 inh: -2.9

What do the screens show for `O=C(/C=C/c1ccc(F)cc1)NC(=S)NNC(=O)[C@H]1C[C@@H]1c1ccccc1`?
tim23-1 inh: 21.0; SKKanGAS inh: 84.8*; NALP3 yeast inh: 29.6; NALP1 inh: -11.9; tim10-1 inh: -11.2; TIM10 inh: 20.8

Results for O=C(Nc1ccnn1C1CCN(C(=O)c2cccc(Cl)c2)CC1)C1CC1 ?
tim23-1 inh: -5.3; SKKanGAS inh: -12.5; NALP3 yeast inh: 2.0; NALP1 inh: 21.4; tim10-1 inh: -12.1; TIM10 inh: 1.0

How did CCCCC(=O)NC(c1cccs1)c1cc(Cl)c2cccnc2c1O (stereo unspecified) do in these assays?
tim23-1 inh: 43.9; SKKanGAS inh: 66.9*; NALP3 yeast inh: 20.3; NALP1 inh: -1.2; tim10-1 inh: 22.9; TIM10 inh: 13.1

What do the screens show for `Cc1cc(O)ccc1NC(=S)NC(=O)c1cncc(Br)c1`?
tim23-1 inh: -2.0; SKKanGAS inh: 73.7*; NALP3 yeast inh: 13.6; NALP1 inh: 6.1; tim10-1 inh: 13.6; TIM10 inh: -5.0

How did O=C(CCc1nc2ccccc2c(=O)[nH]1)N1CCN(S(=O)(=O)c2ccc(Cl)c(C(F)(F)F)c2)CC1 do in these assays?
tim23-1 inh: -2.5; SKKanGAS inh: 6.4; NALP3 yeast inh: 17.4; tim10-1 inh: -4.6; TIM10 inh: 2.2

How did CCCCC(=O)O[C@H]1CC[C@H]2[C@@H]3CCc4cc(O)ccc4[C@H]3CC[C@]12C do in these assays?
tim23-1 inh: 17.6; SKKanGAS inh: 89.4*; NALP3 yeast inh: 10.4; NALP1 inh: 20.4; tim10-1 inh: 9.2; TIM10 inh: 0.8

What do the screens show for `CC1CCCC(NC(=S)Nc2ccc(SC(F)F)cc2)C1C` (stereo unspecified)?
tim23-1 inh: 25.4; SKKanGAS inh: 108.2*; NALP3 yeast inh: 40.2; NALP1 inh: -5.5; tim10-1 inh: 39.3; TIM10 inh: 32.6

What do the screens show for `O=C(Nc1ccccc1C(=O)O)c1ccc(NC(=O)C2CCCO2)cc1` (stereo unspecified)?
tim23-1 inh: 7.8; SKKanGAS inh: 4.7; NALP3 yeast inh: 2.9; NALP1 inh: 3.1; tim10-1 inh: 0.0; TIM10 inh: 4.6

Results for CC(NC(=O)CN1C(=O)NC2(CCCCCC2)C1=O)c1ccccc1Cl (stereo unspecified) ?
tim23-1 inh: 20.5; NALP3 yeast inh: 17.2; tim10-1 inh: 9.3; TIM10 inh: 15.1
